Source: PubChem
BioA inh – M. tuberculosis BioA enzyme inhibitors, primary screen, biochemical, plate reader, single point, HTS. inhibition, % at 9.99 µM. purified M. tuberculosis BioA enzyme. 360,000 compounds, 0.096% hits. 7,8-diaminopelargonic acid synthase BioA (Mycobacterium tuberculosis); in the data active = inhibition above about 40%
PfHsp40 yeast – rescue of yeast from PfHsp40 toxicity, primary screen, S. cerevisiae, ATP luminescence. AID 504582, 2011. S. cerevisiae expressing PfHsp40, growth rescue. 340,000 compounds, 0.68% hits. growth rescue, % at 12.5 µM; in the data active = growth rescue above about 28%, passing the limit was not always enough;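 note: yeast W303a lacking pdr1 and pdr3 grown in galactose medium; growth measured after three days at 30 °C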
FadD28 binding – inhibitors of FadD28 bisubstrate probe binding, primary screen, biochemical, fluorescence polarization, single point. AID 588549, 2011. inhibition, % at 12.5 µM. 360,000 compounds, 0.22% hits. Mycobacterium tuberculosis FadD28 fatty-acid-AMP ligase; in the data active = inhibition above about 8.5%, passing the limit was not always enough
Y pestis TopoI – Yersinia pestis topoisomerase I inhibitors, primary screen, biochemical, cleavage product accumulation, plate reader, single point; DNA topoisomerase I (Yersinia pestis CO92); Y. pestis Topo-I cleavage product accumulation; activity, % at 10 µM; 360,000 compounds, 0.064% hits; AID 504884, 2011; in the data active = activity above about 50%, passing the limit was not always enough
PrP UTR inh – inhibition of PrP 5' UTR reporter expression; cell-based PrP 5' UTR mRNA reporter, plate reader; inhibition, % (concentration not given with the values); 340,000 compounds, 0.35% hits; in the data active = inhibition above about 52%
Numbers stand for hits; . = inactive; / = not tested or not shown. Rows were chosen to be rich in hits. Some 1.1% of all compounds tested hit in one or more screens of this group.

SMILES	BioA inh	PfHsp40 yeast	FadD28 binding	Y pestis TopoI	PrP UTR inh
Cc1ccc(NC(=O)CSc2ccc(-c3ccccn3)nn2)c(C)c1	.	105	.	.	.
O=C(N/N=C/c1sc(N2CCOCC2)nc1-c1ccccc1)c1ccccc1O	.	238	.	.	.
COCCNC(=O)C[C@@H]1C[C@H]2c3cc(NC(=O)Nc4ccc(C(F)(F)F)cc4)ccc3O[C@H]2[C@H](CO)O1	.	/	/	/	/
COc1ccccc1C(NC(C)=O)c1cc(Cl)c2cccnc2c1O (configuration not stated)	.	.	.	.	/
O=C(C[C@H]1C[C@@H]2c3cc(NC(=O)c4ccc5c(c4)OCO5)ccc3O[C@@H]2[C@H](CO)O1)NCC(F)(F)F	.	/	/	/	/
C[C@H]1CN([C@@H](C)CO)S(=O)(=O)c2ccc(C3=CCCC3)cc2O[C@H]1CN(C)C(=O)c1cccnc1	.	/	/	/	/
C[C@@H]1CN([C@@H](C)CO)C(=O)Cc2cc(NC(=O)Nc3ccc(F)cc3)ccc2O[C@H]1CN(C)C(=O)Nc1ccc(F)cc1	.	/	/	/	/
CC(=O)N(C)C[C@H]1Oc2cc(-c3cccc(F)c3)ccc2S(=O)(=O)N([C@@H](C)CO)C[C@H]1C	.	/	/	/	/
COc1ccc(N=Nc2ccc(N)nc2N)cc1	.	.	.	.	.
Cc1ccc(NC(=O)CSc2ccccn2)cc1S(=O)(=O)N1CCOCC1	/	.	.	.	.
CCC(=O)N1C[C@@H](C)[C@H](OC)CN(C)C(=O)c2ccc(NC(=O)c3ccccc3)cc2OC[C@@H]1C	.	/	/	/	/
COc1cccc(-c2cc3nc(-c4ccccc4)cc(N4CCCC(O)C4)n3n2)c1 (configuration not stated)	/	72.1	.	.	.
S=C1SCN(Cc2cccnc2)CN1Cc1cccnc1	/	309	.	.	.
O=C(O/N=C(\c1ccccc1)c1ccncc1)c1ccccc1Cl	.	116	.	.	.
COC(=O)c1[nH]c2c(c1C)C(=O)CC(c1ccccc1)C2 (configuration not stated)	.	.	.	.	.
OC[C@H]1[C@@H](c2ccc(/C=C/c3ccccc3)cc2)[C@@H]2CN(Cc3ccncc3)CCCCN12	.	/	/	/	/
C=C(C)COc1ccc(-c2[nH]ncc2-c2ccccc2)c(O)c1	.	519	.	.	.
O=C(NCc1ccccc1)C1Nc2ccc(OC(F)(F)F)cc2C2C=CCC12 (configuration not stated)	.	.	.	.	.
C[C@H](O)C#Cc1cnc2c(c1)C(=O)N([C@H](C)CO)C[C@H](C)[C@@H](CN(C)C(=O)c1ccncc1)O2	.	/	/	/	/
O=P(Nc1cccnc1)(Oc1ccccc1Cl)Oc1ccccc1Cl	/	411	.	.	.
CC(C)(C)[S@@](=O)N1Cc2cc(C(=O)NCc3ccccc3F)nc(-c3cccc(-c4cccnc4)c3)c2[C@H]1CCO	.	/	/	/	/
Oc1ccc(O)c2c1C1(Cl)C(Cl)=C(Cl)C2(Cl)C1(Cl)Cl	.	83	.	.	.
O=C(CNS(=O)(=O)c1ccc([N+](=O)[O-])cc1)N/N=C/c1ccc(O)cc1O	.	.	22	.	/
Cc1ccc(C(=O)Nc2ncc3c(n2)CC(c2ccco2)CC3=O)cc1 (configuration not stated)	/	.	.	.	.
COc1cc(SC)ccc1C(=O)Nc1ccccn1	.	.	.	.	.
SMILES	BioA inh	PfHsp40 yeast	FadD28 binding	Y pestis TopoI	PrP UTR inh
O=C(COC(=O)c1ccc(Cl)c(S(=O)(=O)N2CCCCCC2)c1)Nc1ccccc1	/	.	62	.	.
COc1ccc(C2=CC3=C(Br)C(=O)C(C)(OC(=O)c4cccs4)C(=O)C3=CO2)cc1 (configuration not stated)	.	.	16	.	.
O/N=C\c1ccccc1Oc1ccc(F)cc1	/	59	.	.	.
COc1ccccc1NC(=O)Nc1ccc2c(c1)C(=O)N(C)C[C@H](OC)[C@@H](C)CN[C@H](C)CO2	.	/	/	/	/
O=C(N/N=C/c1cccnc1)c1ccc2ccccc2c1O	.	.	.	.	.
O=C(c1ccccc1)c1c2c(cc3sc4ccccc4[n+]13)-c1cccc3cccc-2c13	.	119	.	.	.
COc1ccc(NC(=O)CSc2ccc(-c3ccccn3)nn2)cc1OC	.	215	.	.	.
Cc1ccc([C@H]2C(C(=O)O)=CC[C@@H](c3cccc(Cl)c3)N2S(=O)(=O)c2ccc(C)cc2)cc1	.	212.6	.	.	.
CCN(CC)c1ccc(/C=N/NC(=O)c2c(Cl)cnn2C)c(O)c1	/	546	.	.	.
COc1ccc(S(=O)(=O)N(C)C[C@H]2OCCCC[C@@H](C)Oc3ccc(NC(=O)Nc4ccccc4)cc3C(=O)N([C@@H](C)CO)C[C@@H]2C)cc1	.	/	/	/	/
